# The sample as a whole holds a higher share of hits than the screen did.
# Tgondii IFNg: blocks Toxoplasma gondii growth in the presence of IFN-gamma; 3.8% of 69,000 active; activity change, negative = inhibition, % (test concentration not listed); AID 1259416; Toxoplasma gondii growth in IFN-gamma-treated host cells; hits give low values; in the data active = activity change below about -70%, passing the limit was not always enough;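 also: host cells are HeLa cells infected with Toxoplasma gondii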
# * marks the source's active call; other numbers are inactive results; ! = not active in a repeat.
SMILES,Tgondii IFNg
CC(Sc1nnc2c3ccccc3n(C)c2n1)C(=O)Nc1nc2c(s1)CCCC2 (stereo unspecified),-65
CN(C)[C@@H]1C[C@@H](C(=O)O)N(Cc2ncc[nH]2)C1,0
CCO[C@H]1CC[C@@H]2[C@@H]1OCCN2C(=O)c1ccc2ccccc2c1,-4
CCO[C@H]1CO[C@@]2(CCCN(C(=O)c3cccc(C)n3)C2)C1,22
CCn1c(Cc2ccccc2)nnc1SCc1nnc(-c2ccccc2)o1,-3
Cc1c(C(=O)N2CCC(C)CC2)oc2ccc3c(c12)C(O)CC1(CCCCC1)O3 (stereo unspecified),-100*
COc1cccc(-c2nc3c(s2)CN(S(=O)(=O)c2cccc(Cl)c2)CC3)c1,-36
COC(=O)NC(C)CNc1nccc(-c2cn(C(C)C)nc2-c2cc(Cl)cc(NS(C)(=O)=O)c2F)n1 (stereo unspecified),-71*
O=C(CN1C(=O)CCc2cc(S(=O)(=O)N3CCOCC3)ccc21)N1CCN(c2ccccc2)CC1,16
COCC(=O)N1CC[C@H]2C[C@H](c3nc(C)no3)O[C@H]2C1,-49
CC(CC(=O)Nc1nc(C(C)(C)C)cs1)n1cncn1 (stereo unspecified),5
Cc1ccc(NC(=O)C(=O)NCCc2csc(-c3ccc(C(F)(F)F)cc3)n2)cc1F,119
Cc1nc(C(C)C)ncc1C(=O)N1CCC2(CN(C)C(=O)O2)C1 (stereo unspecified),-57
CN(Cc1cc(-c2ccncc2)no1)Cc1ccc(Cl)s1,-13
Fc1ccc(Nc2nc(SCc3ccc(Cl)cc3)nc3ccccc23)cc1F,-21
CCCc1oc(C(=O)N2CCN(C)CC2c2ccccc2)cc1CN1CCOCC1 (stereo unspecified),8
CCN1C(=O)CCc2cc(NS(=O)(=O)c3c(C)cccc3Cl)ccc21,-48
CCOc1ncccc1-c1cncnc1,-3
COc1ccc(C2c3[nH]c4ccccc4c3CCN2C(=O)CCC2CCCC2)cc1 (stereo unspecified),-55
Cc1cccc(NC(=O)CN2C(=O)CCc3cc(S(=O)(=O)N4CCCCC4C)ccc32)c1C (stereo unspecified),30
O=C(c1ccc(-n2nc(C(F)(F)F)c3c2CCCC3)cc1)N1CCN(c2cccc(Cl)c2)CC1,-17
Cc1ccc(SC(=O)c2csnn2)cc1,-102*
Cc1ccc(S(=O)(=O)N2CCC3(CC2)NCCN=C3NCc2ccc(Cl)cc2)c(C)c1,-32
COc1ccc(-c2nc3c(s2)CN(S(=O)(=O)c2cccc(C)c2)CC3)cc1OC,-89*
C[C@@H]1CN([C@H](C)CO)C(=O)CCCn2nncc2CO[C@H]1CN(C)C(=O)c1ccc(N2CCN(C)CC2)cc1,-26
SMILES,Tgondii IFNg
CCn1c(C2CCCN(C(=O)c3cnnn3-c3ccccc3)C2)nn(C)c1=O (stereo unspecified),-63
O=C(c1nnc2n1CCCC2)N1CCc2c(ncnc2N2CCOCC2)C1,-1
Cc1oc(-c2ccc(C(=O)NCCc3cnc[nH]3)cc2)nc1CN1CCN(c2ccccc2)CC1,-110*
O=C(O)CC1(CC(=O)Nc2ccc(OC(F)(F)F)cc2)CCCC1,36
CCCC(=O)Nc1ccc(-c2nc(Cn3nc(C)cc3C)c(C)o2)cc1,7
Cc1oc(-c2ccccc2Cl)nc1CN1C(=O)C(O)(c2ccccc2)c2ccccc21 (stereo unspecified),-96*
Cc1cnc(C(=O)Nc2nn[nH]n2)cn1,7
CON(C)Cc1csc(NC(=O)n2ccnc2)n1,3
COc1cc2ncc(-c3ccccc3)nc2cc1OC,-85*
CC(C)(C)C1CCC(CC2C(=O)C(=O)c3ccccc3C2=O)CC1 (stereo unspecified),-86*
COc1ccc(CN2CCC(c3nc4ccc(N5CCCC5)cn4n3)CC2)cc1,3
CN1C2CCC1CC(OC(=O)c1c[nH]c3ccccc13)C2 (stereo unspecified),12
Cc1nc(Cl)c(Cc2ccccc2)c(N2CCCC2)n1,22
Cc1ccc(C2(O)CCN(C(=O)c3cnn(-c4ccccn4)c3C)CC2)nc1,-37
N#C/C(=C1/SCC(c2ccccc2Cl)S1)n1ccnc1 (stereo unspecified),8
CCNC(=O)c1cccc(-c2cc(N)nc3[nH]ccc23)c1,22
O=c1oc(-c2ccccc2)nc2c1C1(CCCC1)Cc1ccccc1-2,-50
CC(c1ccon1)N(C)CC(=O)Nc1nc2ccccc2[nH]1 (stereo unspecified),19
CCc1cn[nH]c1C1CCCN(C(=O)c2n[nH]c3ccc(C)cc23)C1 (stereo unspecified),32
CC(C)(C)c1ccc(C(=O)N2NC(=Nc3ccccc3)SC2(C)C)cc1,-87*
CCc1ccc(C(=O)Nc2ccc3c(c2)CCC(=O)N3CCOC)cc1,-74*
CCCCCCCCNC(C)C(O)c1ccc(SC(C)C)cc1 (stereo unspecified),-78*!
COc1cccc(-n2c(=O)c(C(=O)NCc3ccccc3F)c(O)c3cccnc32)c1,100
CSc1cccc(NC(=O)CN2CCC3(CC2)N=C(c2cccc(Cl)c2)C(=O)N3)c1,-81
CCn1c(C2CCN(C(=O)CCn3nnc4ccccc43)CC2)nn(C)c1=O,-1
SMILES,Tgondii IFNg
COCCN1C(=O)CCc2cc(NC(=O)c3ccc4c(c3)OCO4)ccc21,-39
CCc1ccccc1NC(=O)c1nc(Nc2ccccc2)c2ccccc2n1,-69
COc1ccc(-c2nc(CSc3nc4c(=O)[nH]cnc4n3-c3ccc(C)cc3)c(C)o2)cc1,4
CC(=O)N1CC[C@@H]2[C@H]1c1cc(-c3ccccc3)ccc1N[C@@H]2CO,41
O=c1cc(O)c2c(=O)n(-c3ccccc3)c(-c3ccccc3)cc2o1,-100*
Cc1cccc(OCC2CCCN(c3ccc(-c4nccn4C)nn3)C2)c1 (stereo unspecified),-12
CCCc1nc(C(=O)N2CCCC(c3n[nH]c(=O)n3CC)C2)cs1 (stereo unspecified),-4
COc1cc(C(=O)Nc2ccc(-c3nc(-c4ccc(C)cc4)co3)cc2)cc(OC)c1OC,16
Cc1cc(C)c(-c2cnc(-n3cnnc3)c(C)c2)c(C)c1,-78*
O=C(CCCOc1ccc(Cl)cc1Cl)NCc1ccccn1,13
CCOC(=O)C(C)NC(=O)c1nc(-c2ccc(C)cc2)n2c1CCCCC2 (stereo unspecified),-106*
CCNC(=O)N1CCN2C(=O)CN(C)C(=O)C2C1 (stereo unspecified),9
Cc1nc(N2CCCC2)nc2c1CCN(c1ncccn1)CC2,353
O=C(Cc1cccs1)N1CCc2c([nH]c3ccccc23)C1c1ccc(F)cc1 (stereo unspecified),-17
COc1cc(O)c(C(=O)c2ccccc2)cc1O,8
COc1ccccc1CNC(=O)CC1N=C2c3ccccc3N=C(SCC#N)N2C1=O (stereo unspecified),9
CCOc1ccc(C(=O)NCCc2sc(-c3ccc(OC)cc3)nc2C)cc1,77
O=c1[nH]c(Cc2ccccc2)nc2c1C1(CCCCC1)Cc1ccccc1-2,-3
COc1ccccc1NC(=O)N1C[C@H](O)COC[C@@H]2O[C@@H](CC(=O)N3CCC(Cc4ccccc4)CC3)CC[C@H]21,-75*
c1cncc(Oc2ccc(-n3ccnc3-c3ccncc3)cc2)c1,-22
COc1ccc(S(=O)(=O)N(C)C[C@H]2OCCCC[C@H](C)Oc3ccc(NC(=O)Cc4ccccc4)cc3C(=O)N([C@@H](C)CO)C[C@@H]2C)cc1,-108*
CC(=O)N1CCS(=O)(=O)[C@@H]2CCN(S(=O)(=O)c3ccccc3C)CC[C@@H]21,3

# From PubChem
